Activity calls are given as the source filed them. How the source made its calls: active means hit-call score of the fitted dose curve at least 0.9, where 1 is the maximum; inactive means score below 0.9.
read-out: growth arrest and DNA damage 45 (GADD45A), GADD45A (gene 1647); experiment: LTEA_HepaRG_GADD45A: Life Technologies and Expression Analysis (LTEA) Assay for growth arrest and DNA damage 45 (GADD45A) using HepaRG (AID 2283458); details: mRNA level, 48 h; actives raise or lower the signal
Outline: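 Eight-point concentration-response in HepaRG cells: 48 h chemical exposure, 0.5% DMSO vehicle, top dose 100 uM. Normalized qRT-PCR mRNA readout with bidirectional fitting relative to DMSO.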

| SMILES | outcome | AC50 |
| --- | --- | --- |
| Cc1nc(C)nc(N2C[C@@H](C)N(c3ccnc([C@@H](C)O)n3)[C@@H](C)C2)n1 | inactive |  |
| O=C(O)Cc1ccccc1Nc1c(Cl)cccc1Cl | inactive |  |
| NCCO | inactive |  |
| COc1ccc(S(=O)(=O)N2C(=O)[C@@](c3ccccc3OC)(N3C[C@H](O)C[C@H]3C(=O)N(C)C)c3cc(Cl)ccc32)c(OC)c1 |  | 87.9 µM (active) |
| O=C(O)CCCCC(=O)O | inactive |  |
| Cc1ccc(C)c(O)c1C | inactive |  |
| Cc1ccc(C(C)C)c(O)c1 | inactive |  |
| Nc1nc(N)c2nc(CNc3ccc(C(=O)N[C@@H](CCC(=O)O)C(=O)O)cc3)cnc2n1 | inactive |  |
| CN1CCCC1=O | inactive |  |
| Oc1ccc2ccccc2c1N=Nc1ccccc1 | inactive |  |
| CN1CCN(Cc2cc(-c3ccc4[nH]c(=O)oc4c3)co2)[C@@H](c2ccc(F)cc2)C1 | inactive |  |
| CCCCC(CC)COC(=O)CC(C(=O)OCC(CC)CCCC)S(=O)(=O)O (configuration not stated) |  | 93.9 µM (active) |
| NS(=O)(=O)c1cc2c(cc1Cl)NCNS2(=O)=O | inactive |  |
| CC(=O)C(C)=CC1C(C)=CCCC1(C)C (configuration not stated) | inactive |  |
| CCNc1cccc(C)c1 | inactive |  |
| Cc1cccc([N+](=O)[O-])c1C | inactive |  |
| NCC1(Cc2noc(=O)[nH]2)CCCCC1 | inactive |  |
| Cc1oc(-c2ccccc2)nc1CCOc1cccc2c1ccn2CCC(=O)O |  | 75.2 µM (active) |
| COc1ccc(C)cc1N | inactive |  |
| CCOC(=O)CCC(=O)OCC | inactive |  |
| Cc1cc(NC(=O)C(=O)O)cc(C)c1Oc1ccc(O)c2c1CCC2 | inactive |  |
| O=c1[nH]cc(F)c(=O)[nH]1 | inactive |  |
